39 molecules from the supplement of paper PMC12494721 can be followed below.

Structures can show the parent of a compound that is named as a salt.

The first test deals with Klebsiella aerogenes DSM 30053. The experiment in a line: fold change of Putrescine concentration vs plate DMSO controls (fold change (ratio)); higher = more amine produced, active = hit call of the paper (significant change in both replicates, either direction). As to conditions: incubation time: 27 h, anaerobic, 37 °C. Put shortly:
(§1)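 In 80 µL wells, cultures of four gut bacterial strains in mGAM started at OD 0.1 before a 1:1 dilution and grew anaerobically at 37 °C for 27 h. Compounds were added to 20 µM final, except sweeteners at 50 µM final. After extraction of whole cultures with cold acetonitrile/methanol plus 0.1% formic acid and centrifugation, amines were measured by LC–triple-quadrupole MS in dynamic MRM mode against external calibration curves, with within-batch drift correction. Values give fold change over DMSO controls on the same plate, averaged across 2 biological replicates.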
Consider `COc1ccc2cc([C@H](C)C(=O)O)ccc2c1` [(S)-Naproxen] (20 µM), for which the “fold change of Putrescine concentration” value was 0.977 (inactive).

As to `COC(=O)Nc1nc2cc(C(=O)c3ccc(F)cc3)ccc2[nH]1` [Flubendazol] (20 µM), the “fold change of Putrescine concentration” value was 1.02 (inactive).

As to `O=C(O)COc1nn(Cc2ccccc2)c2ccccc12` [Bendazac] (20 µM), the “fold change of Putrescine concentration” value was 1 (inactive).

Regarding `O=C(O)Cc1ccc(-c2ccccc2)cc1` [Felbinac] (20 µM), the “fold change of Putrescine concentration” value was 0.976 (inactive).

On to `CCOc1ccc2c(c1)C(C)=CC(C)(C)N2` [Ethoxyquin] (20 µM), for which the “fold change of Putrescine concentration” value is 1.01 (inactive).

For the molecule `CN1CC2c3ccccc3Oc3ccc(Cl)cc3C2C1` (stereo unspecified) [Asenapine maleate] (20 µM), the “fold change of Putrescine concentration” value was 1.02 (inactive).

On to `CCOC(=O)OC(C)OC(=O)[C@@H]1N2C(=O)[C@@H](NC(=O)[C@H](N)c3ccccc3)[C@H]2SC1(C)C` (stereo partly specified) [Bacampicillin hydrochloride] (20 µM), for which the “fold change of Putrescine concentration” value is 1.07 (inactive).

Consider `CCCOc1ccccc1-c1nc2[nH]nnc2c(=O)[nH]1` [Zaprinast] (20 µM), for which the “fold change of Putrescine concentration” value was 1 (inactive).

With `CCCCC(O)c1ccccc1` (stereo unspecified) [Fenipentol] (20 µM), the “fold change of Putrescine concentration” value was 0.987 (inactive).

As for `CN[C@H](CC(C)C)C(=O)N[C@H]1C(=O)N[C@@H](CC(N)=O)C(=O)N[C@H]2C(=O)N[C@H]3C(=O)N[C@H](C(=O)N[C@H](C(=O)O)c4cc(O)cc(O)c4-c4cc3ccc4O)[C@H](O)c3ccc(c(Cl)c3)Oc3cc2cc(c3O[C@@H]2O[C@H](CO)[C@@H](O)[C@H](O)[C@H]2O[C@H]2C[C@](C)(N)[C@H](O)[C@H](C)O2)Oc2ccc(cc2Cl)[C@H]1O` [Vancomycin hydrochloride] (20 µM), the “fold change of Putrescine concentration” value was 1.04 (inactive).

Take `N#Cc1ccc(Oc2ccc3c(c2)COB3O)cc1` [Crisaborole] (20 µM): the “fold change of Putrescine concentration” value is 0.987 (inactive).

Take `COc1ccc([C@@H]2Sc3ccccc3N(CCN(C)C)C(=O)[C@@H]2OC(C)=O)cc1` [Diltiazem hydrochloride] (20 µM): the “fold change of Putrescine concentration” value is 1.02 (inactive).

A further test deals with Escherichia coli IAI1. The experiment in a line: fold change of Cadaverine concentration vs plate DMSO controls (fold change (ratio)); higher = more amine produced, active = hit call of the paper (significant change in both replicates, either direction). As to conditions: incubation time: 27 h, anaerobic, 37 °C. Summed up:
as §1
Consider `CC(=O)OCC(CCn1cnc2cnc(N)nc21)COC(C)=O` [Famciclovir] (20 µM), for which the “fold change of Cadaverine concentration” value was 1.01 (inactive).

Turning to `COC(c1ccccc1)(c1ccccc1)[C@H](Oc1nc(C)cc(C)n1)C(=O)O` [Ambrisentan] (20 µM), the “fold change of Cadaverine concentration” value is 0.985 (inactive).

Take `C[C@H](CCC(=O)O)[C@H]1CC[C@H]2[C@@H]3[C@@H](O)C[C@@H]4C[C@H](O)CC[C@]4(C)[C@H]3CC[C@]12C` [Urosiol] (20 µM): the “fold change of Cadaverine concentration” value was 0.954 (inactive).

Regarding `C=C(CC)C(=O)c1ccc(OCC(=O)O)c(Cl)c1Cl` [Ethacrynic acid] (20 µM), the “fold change of Cadaverine concentration” value was 0.985 (inactive).

As for `C[C@]12CC[C@@H]3c4ccc(O)cc4CC[C@H]3[C@@H]1C[C@@H](O)[C@@H]2O` [Estriol] (20 µM), the “fold change of Cadaverine concentration” value was 1.02 (inactive).

Regarding `Cc1cc2cc3c(C)cc(=O)oc3c(C)c2o1` [Trioxsalen] (20 µM), the “fold change of Cadaverine concentration” value is 1.03 (inactive).

On to `O=C(Nc1cccc2c(=O)cc(-c3nnn[nH]3)oc12)c1ccc(OCCCCc2ccccc2)cc1` [Pranlukast] (20 µM), for which the “fold change of Cadaverine concentration” value is 1.03 (inactive).

Take `C[N+]1(C)CCC(OC(=O)C(O)(c2ccccc2)C2CCCC2)C1` (stereo unspecified) [Glycopyrrolate bromide] (20 µM): the “fold change of Cadaverine concentration” value is 1.01 (inactive).

On to `CC(C)(O)c1ccccc1CC[C@@H](SCC1(CC(=O)O)CC1)c1cccc(/C=C/c2ccc3ccc(Cl)cc3n2)c1` [Montelukast] (20 µM), for which the “fold change of Cadaverine concentration” value was 1.03 (inactive).

On to `C[C@@H]1C[C@H]2[C@@H]3C[C@H](F)C4=CC(=O)C=C[C@]4(C)[C@@]3(Cl)[C@@H](O)C[C@]2(C)[C@H]1C(=O)COC(=O)C(C)(C)C` [Clocortolone pivalate] (20 µM), for which the “fold change of Cadaverine concentration” value is 1.01 (inactive).

For `CCOC(=O)C1=C[C@]2(CC)CCCN3CCc4c(n1c1ccccc41)[C@@H]32` [Vinpocetine] (20 µM), the “fold change of Cadaverine concentration” value was 1.02 (inactive).

With `Clc1ccccc1C(c1ccccc1)(c1ccccc1)n1ccnc1` [Clotrimazole] (20 µM), the “fold change of Cadaverine concentration” value was 0.955 (inactive).

`CC(C[N+](C)(C)C)OC(N)=O` (stereo unspecified) [Bethanechol chloride] (20 µM): the “fold change of Cadaverine concentration” value was 1 (inactive).

In the case of `C=CC(N)CCC(=O)O` (stereo unspecified) [Vigabatrin hydrochloride] (20 µM), the “fold change of Cadaverine concentration” value is 0.978 (inactive).

With `C=C1C[C@@]23CC[C@H]4[C@@](C)(CCC[C@@]4(C)C(=O)O[C@@H]4O[C@H](CO)[C@@H](O)[C@H](O)[C@H]4O)[C@@H]2CC[C@]1(O[C@@H]1O[C@H](CO)[C@@H](O)[C@H](O)[C@H]1O[C@@H]1O[C@H](CO)[C@@H](O)[C@H](O)[C@H]1O)C3` [Stevioside] (50 µM), the “fold change of Cadaverine concentration” value was 1.04 (inactive).

In the case of `CCCN(CCC)C(=O)C(CCC(=O)O)NC(=O)c1ccccc1` (stereo unspecified) [Proglumide] (20 µM), the “fold change of Cadaverine concentration” value is 0.929 (inactive).

For `CN1CCC(=C2c3ccccc3CC(=O)c3sccc32)CC1` [Ketotifen fumarate] (20 µM), the “fold change of Cadaverine concentration” value is 1.01 (inactive).

On to `Cc1ccc(-c2ncc(Cl)cc2-c2ccc(S(C)(=O)=O)cc2)cn1` [Etoricoxib] (20 µM), for which the “fold change of Cadaverine concentration” value was 0.905 (inactive).

On to `C[C@@H](O)[C@H]1C(=O)N2C(C(=O)O)=C(S[C@@H]3CN[C@H](C(=O)N(C)C)C3)[C@H](C)[C@H]12` [Meropenem] (20 µM), for which the “fold change of Cadaverine concentration” value is 0.971 (inactive).

Turning to `CC(C)(C)c1ccc(C(O)CCCN2CCC(C(O)(c3ccccc3)c3ccccc3)CC2)cc1` (stereo unspecified) [Terfenadine] (20 µM), the “fold change of Cadaverine concentration” value is 1.05 (inactive).

As for `CC(NN)c1ccccc1` (stereo unspecified) [Mebanazine] (20 µM), the “fold change of Cadaverine concentration” value is 0.986 (inactive).

As to `OCCN1CCN(CC/C=C2/c3ccccc3Sc3ccc(C(F)(F)F)cc32)CC1` [Flupentixol dihydrochloride cis-(Z)] (20 µM), the “fold change of Cadaverine concentration” value is 0.852 (inactive).

Consider `C#CCN(C)CCCOc1ccc(Cl)cc1Cl` [Clorgyline hydrochloride] (20 µM), for which the “fold change of Cadaverine concentration” value is 0.983 (inactive).

For the molecule `CN(C)C(=O)C(CCN1CCC(O)(c2ccc(Cl)cc2)CC1)(c1ccccc1)c1ccccc1` [Loperamide hydrochloride] (20 µM), the “fold change of Cadaverine concentration” value was 1.02 (inactive).

With `CC[N+](CC)(CC(=O)Nc1c(C)cccc1C)Cc1ccccc1` [Denatonium benzoate] (20 µM), the “fold change of Cadaverine concentration” value was 0.91 (inactive).

As to `COc1cc(C)c(/C=C/C(C)=C/C=C/C(C)=C/C(=O)O)c(C)c1C` [Acitretin] (20 µM), the “fold change of Cadaverine concentration” value is 0.971 (inactive).

On to `Nc1ccn([C@@H]2O[C@H](CO)[C@@H](O)[C@@H]2O)c(=O)n1` [Cytarabine] (20 µM), for which the “fold change of Cadaverine concentration” value was 1.32 (active).

As to `COc1ccc2cc([C@H](C)C(=O)O)ccc2c1` [(S)-Naproxen] (20 µM), the “fold change of Cadaverine concentration” value is 1 (inactive).

In the case of `COC(=O)Nc1nc2cc(C(=O)c3ccc(F)cc3)ccc2[nH]1` [Flubendazol] (20 µM), the “fold change of Cadaverine concentration” value was 0.956 (inactive).

As to `O=C(O)COc1nn(Cc2ccccc2)c2ccccc12` [Bendazac] (20 µM), the “fold change of Cadaverine concentration” value is 0.973 (inactive).

Regarding `O=C(O)Cc1ccc(-c2ccccc2)cc1` [Felbinac] (20 µM), the “fold change of Cadaverine concentration” value was 0.989 (inactive).

Consider `CCOc1ccc2c(c1)C(C)=CC(C)(C)N2` [Ethoxyquin] (20 µM), for which the “fold change of Cadaverine concentration” value was 0.994 (inactive).

For `CN1CC2c3ccccc3Oc3ccc(Cl)cc3C2C1` (stereo unspecified) [Asenapine maleate] (20 µM), the “fold change of Cadaverine concentration” value is 0.973 (inactive).

Consider `CCOC(=O)OC(C)OC(=O)[C@@H]1N2C(=O)[C@@H](NC(=O)[C@H](N)c3ccccc3)[C@H]2SC1(C)C` (stereo partly specified) [Bacampicillin hydrochloride] (20 µM), for which the “fold change of Cadaverine concentration” value is 1.6 (active).

Take `CCCOc1ccccc1-c1nc2[nH]nnc2c(=O)[nH]1` [Zaprinast] (20 µM): the “fold change of Cadaverine concentration” value is 0.974 (inactive).

Consider `CCCCC(O)c1ccccc1` (stereo unspecified) [Fenipentol] (20 µM), for which the “fold change of Cadaverine concentration” value is 1.03 (inactive).

Consider `CN[C@H](CC(C)C)C(=O)N[C@H]1C(=O)N[C@@H](CC(N)=O)C(=O)N[C@H]2C(=O)N[C@H]3C(=O)N[C@H](C(=O)N[C@H](C(=O)O)c4cc(O)cc(O)c4-c4cc3ccc4O)[C@H](O)c3ccc(c(Cl)c3)Oc3cc2cc(c3O[C@@H]2O[C@H](CO)[C@@H](O)[C@H](O)[C@H]2O[C@H]2C[C@](C)(N)[C@H](O)[C@H](C)O2)Oc2ccc(cc2Cl)[C@H]1O` [Vancomycin hydrochloride] (20 µM), for which the “fold change of Cadaverine concentration” value is 0.953 (inactive).

With `N#Cc1ccc(Oc2ccc3c(c2)COB3O)cc1` [Crisaborole] (20 µM), the “fold change of Cadaverine concentration” value was 1 (inactive).

Take `COc1ccc([C@@H]2Sc3ccccc3N(CCN(C)C)C(=O)[C@@H]2OC(C)=O)cc1` [Diltiazem hydrochloride] (20 µM): the “fold change of Cadaverine concentration” value is 0.985 (inactive).
